Data as given in PubChem BioAssay (EPA / NIEHS).
Values joined by “and” are separate entries in the source; they are usually repeats but may differ in a detail not shown here. Identical values can stand only once. Some structures have more than one record in an assay (separate samples or runs), and their calls can disagree. Active and inactive are the calls of the source. How the source made its calls: active means hit-call score of the fitted dose curve at least 0.9, where 1 is the maximum; inactive means score below 0.9.

Key:
[1] = ATG_M_32_CIS: Attagene CIS-FACTORIAL HepG2 Assay for M32 Transcription Factor (Internal Marker) (AID 2282949); conditions: HepG2 Attagene cis-factorial M32 reporter, mRNA; actives raise or lower the signal;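 further: background control marker of the multiplexed CIS panel rather than a real target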
Outline: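 Using DMSO as baseline, bidirectional curve fits were applied to reporter mRNA signals. These came from transiently transfected HepG2 cells exposed for 24 h, with RNA analysed by RT-PCR, FAM primer extension, HpaI digestion and CE.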

[2] = ATG_M_06_CIS: Attagene CIS-FACTORIAL HepG2 Assay for M06 Transcription Factor (Internal Marker) (AID 2282950); conditions: HepG2 Attagene CIS-FACTORIAL M06 internal marker reporter; actives raise or lower the signal
Outline: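 Read-out is fluorescence of labelled reporter cDNA fragments resolved by capillary electrophoresis after RT-PCR. Cells: HepG2 carrying transfected cis-promoter reporter units, treated 24 h. Gain or loss of signal fitted relative to DMSO.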

[3] = molecular target: Hypoxia-inducible factor 1-alpha (Homo sapiens) (UniProt Q16665); assay: ATG_HIF1a_CIS: Attagene CIS-FACTORIAL HepG2 Assay for human Hypoxia Inducible Factor 1 (HIF1A) (AID 2282951); conditions: HepG2 Attagene cis-factorial HIF1a reporter transcription; actives raise or lower the signal
Outline: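 In this multiplexed cell assay, HepG2 cells bearing transfected cis reporters are dosed for 24 h and reporter mRNA is read by RT-PCR plus capillary electrophoresis; signal increases and decreases are both scored against DMSO.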

[4] = molecular target: Hepatocyte nuclear factor 6 (Homo sapiens) (UniProt Q9UBC0); assay: ATG_HNF6_CIS: Attagene CIS-FACTORIAL HepG2 Assay for human Hepatocyte Nuclear Factor 6 (HNF6) (AID 2282952); conditions: HepG2 Attagene cis-factorial HNF6 reporter transcription; actives raise or lower the signal
Outline: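 Endogenous transcription factor activity in human HepG2 liver cells was captured through cis-regulated reporter constructs. After 24 h treatment, reporter mRNA was measured by RT-PCR with capillary electrophoresis, and activity was fitted in both directions relative to DMSO.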

[5] = molecular target: Heat shock factor protein 1 (Homo sapiens) (UniProt Q00613); assay: ATG_HSE_CIS: Attagene CIS-FACTORIAL HepG2 Assay for human Heat Shock Transcription Factor 1 (HSE) (AID 2282953); conditions: HepG2 HSE cis-reporter, Attagene RNA transcription; actives raise or lower the signal
Outline: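 HepG2, transient MRTU transfection, cis-promoter reporters (endogenous TF activity). 24 h compound. RNA → oligo(dT) RT → PCR → 6-FAM primer extension → HpaI cut → CE. Bidirectional fit vs DMSO.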

[6] = ATG_MRE_CIS: Attagene CIS-FACTORIAL HepG2 Assay for human Metal Responsive Element (MRE) (AID 2282954); conditions: HepG2 MRE cis-reporter transcription, Attagene multiplex; actives raise or lower the signal
Outline: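 Multiplexed cis-reporter assay in human HepG2 liver cells, 24 h incubation with test chemical. Reporter transcripts measured by RT-PCR and capillary electrophoresis; values from bidirectional curve fitting versus DMSO.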

[7] = ATG_PBREM_CIS: Attagene CIS-FACTORIAL HepG2 Assay for human Phenobarbital-responsive Enhancer Module (PBREM) (AID 2282955); conditions: HepG2 PBREM cis-reporter, Attagene multiplexed transcription; actives raise or lower the signal
Outline: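 After a 24 h incubation with test chemical, transfected HepG2 cells yield total RNA; reporter-specific RT-PCR products are fluorescently labelled, HpaI-digested and resolved by capillary electrophoresis against ROX size standards.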

[8] = molecular target: Paired box protein Pax-6 (Homo sapiens) (UniProt P26367); assay: ATG_Pax6_CIS: Attagene CIS-FACTORIAL HepG2 Assay for human Paired Box 6 (PAX6) (AID 2282956); conditions: HepG2 CIS-FACTORIAL PAX6 reporter transcription, RNA readout; actives raise or lower the signal
Outline: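 DMSO-referenced bidirectional fits of reporter mRNA fluorescence; HepG2 with transient cis-promoter MRTUs, 24 h post-dose, RT-PCR plus capillary electrophoresis detection.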

[9] = ATG_PXRE_CIS: Attagene CIS-FACTORIAL HepG2 Assay for human Pregnane X Receptor Element (PXRE) (AID 2282957); conditions: HepG2 Attagene CIS-FACTORIAL PXRE reporter, mRNA; actives raise or lower the signal
Outline: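 Endogenous transcription factor activity in HepG2 was gauged through induction of reporter mRNA driven by a cis-regulating promoter element, sampled 24 h post-treatment. Activity was fitted in both directions against DMSO negative control.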

[10] = ATG_PPRE_CIS: Attagene CIS-FACTORIAL HepG2 Assay for human Peroxisome Proliferator-activated Response Element (PPRE) (AID 2282958); conditions: HepG2 PPRE cis-element reporter, Attagene transcription factor profiling; actives raise or lower the signal
Outline: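 Multiplexed reporter transcription units under cis-regulatory promoters were transfected into HepG2 cells to capture endogenous factor activity. A 24 h incubation preceded RNA isolation and fluorescent RT-PCR fragment analysis.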

[11] = ATG_RORE_CIS: Attagene CIS-FACTORIAL HepG2 Assay for human RAR-related Orphan Receptor Element (RORE) (AID 2282959); conditions: HepG2 Attagene cis-factorial RORE reporter, mRNA; actives raise or lower the signal
Outline: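 Fluorescence intensity of reporter-specific cDNA fragments, separated by capillary electrophoresis, gives the signal. Source: HepG2 liver cells transiently transfected with cis-element reporters and exposed 24 h; DMSO-normalized bidirectional fit.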

[12] = ATG_Sox_CIS: Attagene CIS-FACTORIAL HepG2 Assay for human SRY-box transcription factor (SOX) (AID 2282960); conditions: HepG2 Attagene cis-factorial SOX reporter, mRNA; actives raise or lower the signal
Outline: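 After 24 h of chemical treatment, transfected HepG2 reporter cells are lysed for total RNA. Transcript levels come from RT-PCR with labelled primer extension and capillary electrophoresis, analysed bidirectionally versus DMSO.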

[13] = molecular target: Transcription factor Sp1 (Homo sapiens) (UniProt P08047); assay: ATG_Sp1_CIS: Attagene CIS-FACTORIAL HepG2 Assay for human Specificity Protein 1 (Sp1) (AID 2282961); conditions: HepG2 Sp1 cis-reporter transcription, actives raise or lower the signal
Outline: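 Sp1-driven reporter mRNA, read as capillary electrophoresis fluorescence after RT-PCR, in transiently transfected HepG2 cells dosed for 24 h; signal change in either direction relative to DMSO.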

[14] = ATG_SREBP_CIS: Attagene CIS-FACTORIAL HepG2 Assay for human Sterol Regulatory Element Binding (SREBP) (AID 2282962); conditions: HepG2 Attagene cis-factorial SREBP reporter, mRNA; actives raise or lower the signal
Outline: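 In this cis-format assay, HepG2 liver cells express reporters controlled by promoter elements responsive to native transcription factors. Exposure lasts 24 h; reporter mRNA fluorescence from capillary electrophoresis gives the signal, fitted bidirectionally against DMSO.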

[15] = molecular target: Signal transducer and activator of transcription 3 (Homo sapiens) (UniProt P40763); assay: ATG_STAT3_CIS: Attagene CIS-FACTORIAL HepG2 Assay for human Signal Transducer and Activator of Transcription 3 (STAT3) (AID 2282963); conditions: HepG2, Attagene cis-factorial STAT3 reporter transcription; actives raise or lower the signal
Outline: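 Cis-factorial format: endogenous transcription factors in HepG2 drive transfected reporter units. After 24 h treatment, reporter RNA was reverse-transcribed, amplified, FAM-labelled and HpaI-digested before CE analysis; activity scored in both directions against DMSO.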

[16] = ATG_TA_CIS: Attagene CIS-FACTORIAL HepG2 Assay for human TA Basal Promoter (AID 2282964); conditions: HepG2 Attagene CIS-factorial TA basal promoter reporter; actives raise or lower the signal
Outline: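 Read-out: fluorescent reporter-transcript fragments resolved by capillary electrophoresis after RT-PCR and HpaI digestion. Source: HepG2 cells carrying transiently transfected multi-reporter cis constructs, treated 24 h. Endpoint fitted bidirectionally relative to DMSO.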

[17] = ATG_TCF_b_cat_CIS: Attagene CIS-FACTORIAL HepG2 Assay for human T-Cell-Factor with beta-catenin (TCF/b-cat) (AID 2282965); conditions: HepG2 TCF/beta-catenin cis-reporter transcription, actives raise or lower the signal
Outline: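 Measured: reporter mRNA in HepG2 transiently transfected with cis-promoter reporter units, 24 h after chemical addition. Fitting was bidirectional, DMSO as negative control.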

[18] = ATG_TAL_CIS: Attagene CIS-FACTORIAL HepG2 Assay for human TAL Basal Promoter (AID 2282966); conditions: HepG2 Attagene cis-factorial TAL promoter reporter; actives raise or lower the signal;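 further: background control endpoint measuring basal TAL promoter reporter mRNA not a specific factor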
Outline: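 Endogenous transcription-factor activity is sensed in HepG2 cells through transfected cis-promoter reporter constructs. After 24 h dosing, reporter transcripts are quantified by RT-PCR and capillary electrophoresis. Gain or loss of signal is fitted relative to DMSO.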

[19] = ATG_TGFb_CIS: Attagene CIS-FACTORIAL HepG2 Assay for human Transforming Growth Factor (TGF) (AID 2282967); conditions: HepG2 Attagene CIS TGFb reporter, mRNA transcription; actives raise or lower the signal
Outline: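 Transient MRTU transfection of HepG2 (FuGene 6). Dose 24 h. TriZol RNA, oligo(dT) RT, PCR, 6-FAM primer extension, HpaI cut, CE. Bidirectional fit, DMSO = baseline.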

[20] = ATG_VDRE_CIS: Attagene CIS-FACTORIAL HepG2 Assay for human Vitamin D Receptor Element (VDRE) (AID 2282968); conditions: HepG2 VDRE cis-reporter transcription, actives raise or lower the signal
Outline: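 Measures endogenous factor activity through cis-element-driven reporter transcripts in transiently transfected HepG2. Cells are treated 24 h; reporter mRNA is quantified by RT-PCR and capillary electrophoresis; fitting is bidirectional.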

Measured: AC50

Heat shock factor protein 1 (Homo sapiens), sequence (Q00613 whole entry, looked up): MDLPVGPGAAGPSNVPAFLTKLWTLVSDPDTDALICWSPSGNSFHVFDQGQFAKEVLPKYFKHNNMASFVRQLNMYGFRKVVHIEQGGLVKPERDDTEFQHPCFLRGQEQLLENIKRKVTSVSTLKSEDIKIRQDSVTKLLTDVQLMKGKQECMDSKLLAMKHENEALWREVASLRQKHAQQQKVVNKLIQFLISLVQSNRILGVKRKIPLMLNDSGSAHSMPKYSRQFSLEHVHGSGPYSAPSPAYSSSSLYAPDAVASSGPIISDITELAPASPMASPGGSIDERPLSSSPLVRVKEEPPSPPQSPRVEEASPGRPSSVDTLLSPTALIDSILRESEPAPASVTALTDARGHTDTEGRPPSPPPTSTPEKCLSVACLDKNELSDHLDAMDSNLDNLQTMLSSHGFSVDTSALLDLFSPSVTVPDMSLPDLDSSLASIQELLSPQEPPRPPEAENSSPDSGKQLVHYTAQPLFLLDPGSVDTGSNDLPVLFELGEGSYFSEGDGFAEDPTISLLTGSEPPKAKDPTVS
Paired box protein Pax-6 (Homo sapiens), sequence (P26367 whole entry, looked up): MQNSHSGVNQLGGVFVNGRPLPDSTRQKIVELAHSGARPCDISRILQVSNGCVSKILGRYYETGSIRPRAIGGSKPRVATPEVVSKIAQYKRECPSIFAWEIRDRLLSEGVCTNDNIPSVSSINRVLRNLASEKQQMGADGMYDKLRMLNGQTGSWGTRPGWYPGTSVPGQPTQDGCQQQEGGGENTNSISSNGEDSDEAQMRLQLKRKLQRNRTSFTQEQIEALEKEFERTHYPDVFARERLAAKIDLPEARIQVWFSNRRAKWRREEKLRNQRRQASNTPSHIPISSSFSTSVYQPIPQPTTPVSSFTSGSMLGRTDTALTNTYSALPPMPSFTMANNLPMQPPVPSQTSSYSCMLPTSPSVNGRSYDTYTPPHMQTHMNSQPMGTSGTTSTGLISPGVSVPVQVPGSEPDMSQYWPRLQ
Transcription factor Sp1 (Homo sapiens), sequence (P08047 whole entry, looked up): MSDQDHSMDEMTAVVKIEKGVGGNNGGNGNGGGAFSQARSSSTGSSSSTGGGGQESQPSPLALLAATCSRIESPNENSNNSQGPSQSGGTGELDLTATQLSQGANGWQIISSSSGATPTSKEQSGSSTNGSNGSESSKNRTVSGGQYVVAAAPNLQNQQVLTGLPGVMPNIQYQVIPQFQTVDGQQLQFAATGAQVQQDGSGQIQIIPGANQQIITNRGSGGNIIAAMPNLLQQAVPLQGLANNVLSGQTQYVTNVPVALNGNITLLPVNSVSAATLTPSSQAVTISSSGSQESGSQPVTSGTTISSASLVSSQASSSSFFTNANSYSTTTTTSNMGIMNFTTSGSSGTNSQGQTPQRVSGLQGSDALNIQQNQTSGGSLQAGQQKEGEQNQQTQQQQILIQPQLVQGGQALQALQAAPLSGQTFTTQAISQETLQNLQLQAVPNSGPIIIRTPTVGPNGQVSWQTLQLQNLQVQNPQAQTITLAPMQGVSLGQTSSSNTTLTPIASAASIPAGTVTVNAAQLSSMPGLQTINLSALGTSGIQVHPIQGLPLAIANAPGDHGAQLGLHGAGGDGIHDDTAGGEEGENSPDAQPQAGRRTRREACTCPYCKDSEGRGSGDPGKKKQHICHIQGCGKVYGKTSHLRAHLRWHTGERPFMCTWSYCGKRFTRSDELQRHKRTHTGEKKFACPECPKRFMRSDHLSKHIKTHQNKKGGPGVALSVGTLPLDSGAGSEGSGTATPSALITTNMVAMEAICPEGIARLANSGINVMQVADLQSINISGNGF
Hepatocyte nuclear factor 6 (Homo sapiens), sequence (Q9UBC0 whole entry, looked up): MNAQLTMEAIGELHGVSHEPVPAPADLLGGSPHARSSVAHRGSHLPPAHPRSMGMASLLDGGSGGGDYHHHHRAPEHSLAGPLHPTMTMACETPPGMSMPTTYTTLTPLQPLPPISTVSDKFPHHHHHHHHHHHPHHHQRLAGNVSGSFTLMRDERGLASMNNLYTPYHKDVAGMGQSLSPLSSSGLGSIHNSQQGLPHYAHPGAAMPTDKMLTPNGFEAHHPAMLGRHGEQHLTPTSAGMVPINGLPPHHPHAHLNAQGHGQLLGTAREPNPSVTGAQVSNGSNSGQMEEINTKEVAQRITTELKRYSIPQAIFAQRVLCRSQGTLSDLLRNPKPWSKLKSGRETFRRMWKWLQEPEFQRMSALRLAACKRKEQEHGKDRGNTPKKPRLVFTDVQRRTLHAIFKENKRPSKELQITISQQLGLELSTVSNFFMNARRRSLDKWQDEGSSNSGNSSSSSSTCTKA
Signal transducer and activator of transcription 3 (Homo sapiens), sequence (P40763 whole entry, looked up): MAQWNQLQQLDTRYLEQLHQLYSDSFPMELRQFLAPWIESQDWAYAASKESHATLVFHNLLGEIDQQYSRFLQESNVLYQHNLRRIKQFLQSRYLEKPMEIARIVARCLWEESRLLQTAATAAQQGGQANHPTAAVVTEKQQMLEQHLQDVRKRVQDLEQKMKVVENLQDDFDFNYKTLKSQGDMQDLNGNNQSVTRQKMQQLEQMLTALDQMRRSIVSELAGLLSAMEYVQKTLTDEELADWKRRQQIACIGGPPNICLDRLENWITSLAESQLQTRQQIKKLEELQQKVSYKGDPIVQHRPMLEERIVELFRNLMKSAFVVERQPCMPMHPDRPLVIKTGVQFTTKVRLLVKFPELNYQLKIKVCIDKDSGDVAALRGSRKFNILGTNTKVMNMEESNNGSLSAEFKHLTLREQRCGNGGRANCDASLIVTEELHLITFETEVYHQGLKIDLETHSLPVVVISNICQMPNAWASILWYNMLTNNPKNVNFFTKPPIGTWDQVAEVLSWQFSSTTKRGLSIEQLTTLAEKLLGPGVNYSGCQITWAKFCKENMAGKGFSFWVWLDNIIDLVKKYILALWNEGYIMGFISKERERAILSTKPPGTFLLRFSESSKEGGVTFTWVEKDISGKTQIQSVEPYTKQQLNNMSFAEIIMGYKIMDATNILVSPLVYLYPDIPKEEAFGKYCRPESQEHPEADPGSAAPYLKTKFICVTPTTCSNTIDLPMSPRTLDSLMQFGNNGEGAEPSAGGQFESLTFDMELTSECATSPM
Hypoxia-inducible factor 1-alpha (Homo sapiens), sequence (Q16665 whole entry, looked up): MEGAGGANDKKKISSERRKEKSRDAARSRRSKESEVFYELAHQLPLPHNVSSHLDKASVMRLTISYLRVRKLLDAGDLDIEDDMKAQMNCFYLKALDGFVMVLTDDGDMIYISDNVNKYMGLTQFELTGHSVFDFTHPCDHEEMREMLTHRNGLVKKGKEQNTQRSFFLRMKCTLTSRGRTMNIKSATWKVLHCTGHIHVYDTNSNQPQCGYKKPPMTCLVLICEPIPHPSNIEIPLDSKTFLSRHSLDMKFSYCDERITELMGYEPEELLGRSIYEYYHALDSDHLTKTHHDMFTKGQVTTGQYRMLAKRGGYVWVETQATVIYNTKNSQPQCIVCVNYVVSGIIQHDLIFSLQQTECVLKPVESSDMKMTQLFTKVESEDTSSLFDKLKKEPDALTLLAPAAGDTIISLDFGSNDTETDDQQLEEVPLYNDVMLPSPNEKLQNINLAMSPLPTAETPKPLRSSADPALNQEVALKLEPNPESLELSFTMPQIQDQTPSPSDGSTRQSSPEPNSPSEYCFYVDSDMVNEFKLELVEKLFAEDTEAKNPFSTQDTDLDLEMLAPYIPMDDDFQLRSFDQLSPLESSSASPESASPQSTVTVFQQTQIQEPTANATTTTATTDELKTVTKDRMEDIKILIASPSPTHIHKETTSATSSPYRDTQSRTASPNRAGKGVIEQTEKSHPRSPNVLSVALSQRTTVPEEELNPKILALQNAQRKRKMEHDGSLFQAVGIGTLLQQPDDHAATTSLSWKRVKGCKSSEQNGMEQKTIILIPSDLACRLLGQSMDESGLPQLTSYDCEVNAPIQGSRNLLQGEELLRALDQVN

Clc1cccc(Cl)c1
inactive: all assays above

CC(C)[N+](=O)[O-]
inactive: all assays above

Nc1c(Oc2ccccc2)cc(O)c2c1C(=O)c1ccccc1C2=O
active: [9] 4.42 µM | [20] 15 µM
inactive: all other assays above

Cc1ccc(CCl)cc1
inactive: all assays above

C=CCOC(F)(C(F)(F)F)C(F)(F)F
inactive: all assays above

CC1(C)[C@H](C(=O)O[C@H](C#N)c2cccc(Oc3ccccc3)c2)[C@@H]1/C=C(\Cl)C(F)(F)F
inactive: [1] | [2] | [3] | [4] | [5] | [6] | [7] | [8] | [10] | [11] | [12] | [13] | [14] | [15] | [16] | [17] | [18] | [19] | [20]
active: [7] 1.16 µM | [9] 384 nM and 683 nM | [20] 0.502 µM

Nc1ccc(N)cc1
inactive: [1] | [2] | [3] | [4] | [6] | [7] | [11] | [12] | [13] | [14] | [15] | [16] | [17] | [18] | [20]
active: [3] 100 µM | [17] 27.7 µM

c1cc[c]([Sb]([c]2ccccc2)[c]2ccccc2)cc1
active: [9] 2.1 µM | [19] 41.1 µM
inactive: all other assays above

NC(=O)c1ccc(N)nc1
inactive: all assays above

COP(=S)(OC)Oc1cc(Cl)c(I)cc1Cl
inactive: [1] | [2] | [7] | [10] | [15] | [16] | [18] | [19]
active: [3] 33.4 µM | [4] 27.2 µM | [5] 62.1 µM | [6] 37.5 µM | [8] 33.4 µM | [9] 8.06 µM | [11] 15 µM | [12] 33.4 µM | [13] 33.4 µM | [14] 37.3 µM | [17] 48.6 µM | [20] 24.7 µM

CC(C)(c1ccc(O)c(-c2ccccc2)c1)c1ccc(O)c(-c2ccccc2)c1
active: [6] 2.93 µM | [9] 0.965 µM | [20] 2.93 µM
inactive: all other assays above

C1CCC(C2CCCCC2)CC1
not listed: [19]
inactive: all other assays above

CC(C)(c1ccccc1)c1cc(-n2nc3ccccc3n2)c(O)c(C(C)(C)c2ccccc2)c1
active: [9] 15.3 µM
inactive: all other assays above
